From PubChem BioAssay AID1347048 (National Center for Advancing Translational Sciences (NCATS), 2019)
Among all 76,000 compounds or so, about 1,200 (1.6%) were called active. Entries that show only a call come without a potency. About 4% were inconclusive and are not listed. Calls come from the whole dose curve. The sample as a whole holds a higher share of actives than the screen did.

These compounds were tested against Atrial natriuretic peptide receptor 1 (Homo sapiens) (UniProt P16066) (assay: Natriuretic polypeptide receptor (hNpr1) antagonism - Primary qHTS). Settings: HEK293 hNpr1 GloSensor cGMP, ANP-stimulated luminescence; series mostly up to 46.3 µM.
Atrial natriuretic peptide receptor 1 (Homo sapiens), sequence (P16066 whole entry, looked up): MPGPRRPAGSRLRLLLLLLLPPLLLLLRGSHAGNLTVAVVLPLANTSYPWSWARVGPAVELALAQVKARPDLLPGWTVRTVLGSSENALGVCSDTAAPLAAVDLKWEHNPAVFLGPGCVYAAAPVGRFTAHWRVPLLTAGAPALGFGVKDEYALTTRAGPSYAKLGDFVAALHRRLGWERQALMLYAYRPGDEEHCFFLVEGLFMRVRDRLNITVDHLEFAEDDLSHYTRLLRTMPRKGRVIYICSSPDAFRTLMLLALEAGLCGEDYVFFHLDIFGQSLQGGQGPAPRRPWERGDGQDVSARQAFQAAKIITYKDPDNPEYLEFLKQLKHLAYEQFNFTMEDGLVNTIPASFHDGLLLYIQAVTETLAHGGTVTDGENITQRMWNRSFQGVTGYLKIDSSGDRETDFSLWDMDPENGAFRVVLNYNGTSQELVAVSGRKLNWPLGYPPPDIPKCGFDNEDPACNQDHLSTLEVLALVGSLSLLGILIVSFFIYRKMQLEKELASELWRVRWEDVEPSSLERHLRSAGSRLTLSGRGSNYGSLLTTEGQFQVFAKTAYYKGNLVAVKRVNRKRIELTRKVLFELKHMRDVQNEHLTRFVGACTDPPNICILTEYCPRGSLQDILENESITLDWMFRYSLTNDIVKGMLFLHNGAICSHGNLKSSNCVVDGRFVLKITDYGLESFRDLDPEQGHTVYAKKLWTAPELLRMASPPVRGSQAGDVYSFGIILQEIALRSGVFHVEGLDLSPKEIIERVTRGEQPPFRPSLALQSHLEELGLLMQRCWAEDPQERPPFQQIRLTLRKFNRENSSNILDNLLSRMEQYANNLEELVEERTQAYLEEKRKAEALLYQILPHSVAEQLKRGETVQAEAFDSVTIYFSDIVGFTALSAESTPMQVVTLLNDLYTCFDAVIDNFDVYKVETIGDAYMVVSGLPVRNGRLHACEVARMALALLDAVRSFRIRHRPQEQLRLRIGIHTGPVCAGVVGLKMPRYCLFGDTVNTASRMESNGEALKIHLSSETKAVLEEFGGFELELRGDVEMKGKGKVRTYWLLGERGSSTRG
Outline: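 HEK293 cells stably expressing human Npr1 and cGMP GloSensor pGS-40F, loaded 2 h with 2% GloSensor reagent, given compound 30 min at room temperature. Luminescence read before and 20 min after 0.1 nM hNppA.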
Note: nearly all actives have a fitted effect of over 60% in size.
Potency is the fitted concentration of half-maximal effect.

Compound	Potency
COc1ccc(C(=O)N2CCC(Cc3nc(-c4cnccn4)no3)CC2)cc1	inactive
Cc1ccc(NC(=O)Cn2ccn3nc4c(c3c2=O)CC(C)CC4)cc1Cl (centres undefined)	inactive
COCCN1CCCCCC(O)c2cc(C(=O)Nc3cccc(OC)c3)ccc21 (centres undefined)	inactive
COc1ccc(-c2noc([C@@H]3CCCN3C(=O)CCc3ccccc3)n2)cc1	inactive
O=C(c1nc2ccccc2[nH]1)N1CCNc2cnc(Nc3ccc(-n4ccnc4)cc3)nc2C1	inactive
CC(C)N1C(=O)OCC12CCN(C(=O)c1ccc(Oc3ccccc3)cc1)C2 (centres undefined)	inactive
O=c1n(CC2CC2)nc2n1CCC(NS(=O)(=O)c1cccc(F)c1)CC2 (centres undefined)	inactive
CCOc1ccccc1C(=O)NCc1nnc2cc(-c3nc(C)no3)ccn12	inactive
COC(=O)N1CCCc2nc(C)nc(-c3ccc(O)cc3)c2C1	inactive
CCn1nccc1C(=O)N1CCCCCNC(=O)[C@H]2C[C@H](C(=O)N3CCc4ccccc4C3)C[C@H]21	inactive
Oc1ccc(-c2ccc(-c3nc(CCc4ccccc4)no3)cn2)cc1	inactive
COc1ccc(-c2cc(N3CCCC(NC(=O)c4cc(F)ccc4Cl)C3)n[nH]2)cc1 (centres undefined)	inactive
COc1ccccc1CNC(=O)CN1CCCC(CO)(CC2CC2)C1 (centres undefined)	inactive
O=C(Nc1ccccc1)N1CCCCC1c1noc(COc2ccc(F)cc2)n1 (centres undefined)	inactive
COc1cccc(CNC(=O)Cn2c(N(C)Cc3ccccc3)nc(C)cc2=O)c1OC	15.8 µM (active)
COc1ccccc1Nc1cnc2ccc(N(C)Cc3cccnc3)nn12	25.1 µM (active)
O=C(C1CCOCC1)N1CCOC[C@H](Oc2ccccc2)C1	inactive
COc1ccccc1Nc1cnc2ccc(-c3ccc(OC)c(OC)c3)nn12	inactive
CC(C)(C)c1csc(NC(=O)c2ccc3c(c2)OCCN(C2CCC2)C3)n1	31.6 µM (active)
O=C(c1ccc2cc[nH]c2c1)N1CCC2(CC1)N=C(c1ccc(Cl)cc1)NO2	11.2 µM (active)
O=C(Nc1ccc(Oc2ccccc2)cc1)O[C@@H]1CO[C@H]2[C@@H]1OC[C@@H]2NS(=O)(=O)c1cccs1	12.6 µM (active)
COCCOC1CCN(C(=O)c2[nH]nc3c2COc2ccccc2-3)CC1	inactive
Cc1cccc(-n2nc(-c3c(C)nc4scc(CC(=O)NC(C)C(C)C)n4c3=O)cc2C)c1 (centres undefined)	inactive
COc1ccc(CNC(=O)Cc2c[nH]c3ncc(-c4ccccc4)cc23)cc1OC	inactive
CN(Cc1ccc(CCN)cc1)Cc1cccc(-n2cccn2)c1	inactive

Compound	Potency
O=C(Nc1ccc(C(F)(F)F)cc1)N[C@@H]1C[C@H](CO)[C@@H](O)[C@H]1O	inactive
CC1(C)C[C@H](NC(=O)c2ccc(C#N)cc2)[C@@]2(CCC(=O)NCCc3c[nH]c4ccccc34)CC[C@](C)(O)C[C@@H]12	inactive
CN(CCc1cn[nH]c1)c1ccc(-c2nc(-c3ccccc3F)no2)cn1	8.91 µM (active)
COCC(=O)N1CCCC(c2nc(-c3ccc(C)nn3)no2)C1 (centres undefined)	inactive
Cc1ccccc1-c1cn[nH]c1C1CCN(C(=O)CCCn2cnnn2)CC1	inactive
Cc1ccc(C(=O)N2CCN(c3cc(-c4ccc(Cl)cc4)[nH]n3)CC2)c(C)c1	6.31 µM (active)
COCC1CN(C(C)=O)CC12CCN(Cc1ccccc1OC)CC2 (centres undefined)	inactive
CC1Oc2ccc(NC(=O)c3ccc([N+](=O)[O-])cc3)cc2CN(Cc2ccccc2)C1=O (centres undefined)	inactive
CN(C)CCN(C)c1ccc(-c2nc(-c3ccccc3F)no2)cn1	inactive
O[C@H]1CC[C@@H](Cc2cc(-c3ccccc3)on2)O[C@@H]1CNCc1ccccc1	inactive
COc1ccc(C2Cn3nnc(C(=O)N4CCN(C(=O)c5cccc(Cl)c5)CC4)c3CO2)cc1 (centres undefined)	7.08 µM (active)
COc1ccccc1C(=O)N1CCC2(CC1)CC(=O)c1ccccc1O2	inactive
COc1ccc(CN2C=C(C(=O)OCc3nc(C)no3)C(C)=NS2(=O)=O)cc1	inactive
Cc1nn(-c2cccc(Br)c2)c(C)c1[C@@H]1C=C[C@@H](NS(=O)(=O)c2ccccc2)C1	inactive
Cc1nn2c(c1-c1ccccc1-c1ccccc1)N(CC1CC1)CCC2	2.82 µM (active)
COc1ccc(-c2ncc3c(n2)OCCN(Cc2ccccc2)C3=O)cn1	inactive
CC(C)CN[C@H]1[C@H](O)[C@H](O)C[C@@H]1c1ccc(N2CCOCC2)nc1	inactive
COc1cc(NC(=O)Cn2c(N3CCc4ccccc4C3)nc(C)cc2=O)cc(OC)c1	inactive
COc1cccc(C(=O)NCC2Cn3cccc3C(=O)N2Cc2ccccc2)c1 (centres undefined)	inactive
COc1ccc(-c2noc(CC3CCN(C(=O)Cc4ccc(OC)c(OC)c4)CC3)n2)cc1	2.82 µM (active)
CN(C)c1ccc2ncc(Nc3ccccc3F)n2n1	inactive
COc1ccc(NC(=O)c2ccc3c(c2)N(C(=O)c2ccc(F)cc2)CC3)c(C)c1	inactive
CN(C)c1ccc(C(=O)NCc2nnc3cc(-c4nc(C5CC5)no4)ccn23)cc1	inactive
Cc1cccc(OCC(=O)N2CCN(c3cc(C(F)(F)F)nc(C)n3)CC2)c1	inactive
COCCNc1ncccc1-c1noc([C@@H]2CCCN2Cc2ccc3c(c2)OCO3)n1	inactive

Compound	Potency
CC(=O)N(C1CC1)C1CCOC2(CCN(C(=O)C3(c4ccccc4)CC3)CC2)C1 (centres undefined)	inactive
CN(C)C(=O)c1cccnc1OC1CCN(S(=O)(=O)c2ccc3c(c2)CCCC3)C1 (centres undefined)	inactive
Cc1ccc(-c2ncc(C(=O)Nc3ccccc3C)c(-c3ccncc3)n2)cc1	inactive
COc1ccc(OCC2(C)COc3ccc(C(=O)Nc4cccnc4)cc3N2)cc1 (centres undefined)	25.1 µM (active)
COc1ccc(CNC(=O)N2CCC3(CC2)CC(N(C(C)=O)C2CC2)CCO3)cc1 (centres undefined)	inactive
Cc1noc(C)c1-c1nccc2c(=O)cc(N3CCOCC3)oc12	inactive
COc1cccc(CN2CCc3c(cc(C(=O)NCCN4CCCCC4)n3C)C2)c1	inactive
O=C(c1ccccc1)N1CCNc2cnc(Nc3cccc(C(F)(F)F)c3)nc2C1	20 µM (active)
COCCNC(=O)Cc1c[nH]c2ncc(-c3cccnc3OC)cc12	inactive
CCNC(=O)C1C(c2cccc(NC(=O)c3cccc(C)c3)c2)OC(=O)N1Cc1cccc(Cl)c1 (centres undefined)	inactive
CCn1ncc(N2CCC(NC(=O)c3ccccc3OC)CC2)cc1=O	inactive
CN(C)c1cc(N2C[C@@H](CN3CCOCC3)C[C@H](CO)C2)ncn1	inactive
CN(C(=O)Cc1c[nH]c2ncc(-c3cnn(C)c3)cc12)c1ccccc1	inactive
Cc1cc(-c2cn(C)c(=O)n3cc(COc4ccccc4)nc23)ccn1	25.1 µM (active)
CCCN1C(=O)Cc2ccccc2C1C(=O)NCc1cccc(OC)c1OC (centres undefined)	inactive
COc1ccc(CN2CCc3nc(C(=O)N4CCOCC4)oc3CC2)cc1OC	inactive
COc1cccc(NC(=O)Cn2c(-c3ccccc3)nc(C)cc2=O)c1	inactive
c1ccc(Nc2cnc3ccc(-n4ccnc4)nn23)cc1	inactive
COc1ccccc1-c1[nH]nc2ncc(C(=O)N3CCN(Cc4ccccc4)CC3)nc12	inactive
COc1ccc(CC(=O)N2CCC[C@H]2c2nc(-c3ccccc3)no2)cc1	inactive
COc1cccc(CC(=O)N2CCCC(c3nc(-c4cccnc4)no3)CCNC(=O)CC2)c1 (centres undefined)	inactive
CCCc1nc(C(=O)N[C@@H]2[C@@H](Cc3ccccc3)[C@H]3OCC[C@@H]23)cs1	inactive
CCOc1ccc(CC(=O)N2CCC(Cc3nc(-c4cnccn4)no3)CC2)cc1	inactive
CCCn1cnc2c1CN(S(=O)(=O)Cc1ccccc1)[C@H](C(=O)OC)C2	inactive
CC(Cn1cncn1)Nc1nc(-c2ccncc2)nc2c1cnn2C (centres undefined)	inactive

Compound	Potency
COc1cccc(-c2cc(-c3nc(C4CCOC4)no3)[nH]n2)c1 (centres undefined)	inactive
O=C1NC2(CN([S+](=O)([O-])c3cccc(C(F)(F)F)c3)C2)Oc2ccccc21	inactive
O=C(c1cccc(F)c1)N1CCC(CCOc2ccc(F)cc2)C1 (centres undefined)	inactive
O=C(c1ccccc1)N1CCC(C(=O)N2CCC(Cc3nc(-c4ccc(F)cc4)no3)CC2)CC1	11.2 µM (active)
Cc1ccc(OCc2nc(C3CCN(C(=O)c4noc(C)c4CN4CCCCC4)CC3)no2)cc1	inactive
CC1=NS(=O)(=O)N(C)C=C1C(=O)OCc1nc(-c2ccccc2C)no1	inactive
CCc1nc(-c2c3n(c(=O)n(CCc4ccc(OC)cc4)c2=O)CCCC3)no1	inactive
CN1CCCCCC(O)c2cc(C(=O)NCc3ccc(F)cc3)ccc21 (centres undefined)	inactive
Cc1ccc(CC(=O)N2CCC(Cc3nc(-c4cnccn4)no3)CC2)cc1	inactive
COc1ccc(CNC(=O)c2cc3n(n2)CC(c2ccc4c(c2)OCO4)OC3)c(OC)c1 (centres undefined)	inactive
O=c1[nH]c(C2CCCN(Cc3ccccn3)C2)nn1-c1ccc(Cl)cc1 (centres undefined)	5.01 µM (active)
O=C(c1ccno1)N1C[C@@H]2OCC(=O)N(c3ccccc3)[C@@H]2C1	inactive
Cc1ccc(OCc2nc(C3CCN(C(=O)CCc4nc5ccc(Cl)cc5[nH]4)CC3)no2)cc1	11.2 µM (active)
Cc1nn(Cc2ccccc2)c(C)c1[C@@H]1C=C[C@@H](NC(=O)NC2CCCCC2)C1	inactive
Cc1nn(Cc2ccccc2)c(C)c1[C@@H]1C=C[C@@H](NC(=O)NC(C)C)C1	inactive
COc1ccc(-c2noc([C@@H]3CCCN3C(=O)Cc3ccccc3Cl)n2)cc1	inactive
Cc1nn(-c2cccc(Br)c2)c(C)c1[C@@H]1C=C[C@@H](NC(=O)CC2(CC(=O)O)CCCC2)C1	inactive
COc1ccccc1CNC(=O)CCC[C@@H]1[C@H]2CCCN3CCC[C@@H](CN1C(=O)c1ccccc1)[C@@H]23	inactive
N#Cc1cccc(CN2CCC(C3=NC(O)c4cc(F)ccc4N3)CC2)c1 (centres undefined)	8.91 µM (active)
O=C(NCCOc1ccccc1)c1nc2c(o1)CCN(CC1CCCCC1)CC2	inactive
CCc1nc2c(c(-c3ccc(Cl)cc3)n1)CN(CCC(C)C)CC2	inactive
CN1CCN(C(=O)C(C)(C)Oc2nn(Cc3cccc(Cl)c3)c3ccccc23)CC1	15.8 µM (active)
O=C(c1cccc(F)c1)N1CCCC(CN2CCOCC2)CC1 (centres undefined)	inactive
COc1ccccc1Nc1ncc2c(n1)CN(C(=O)COc1ccccc1)CCN2	inactive
